Source: PubChem
SARS PLP yeast – SARS-CoV PLP inhibition in yeast; S. cerevisiae expressing SARS-CoV PLpro, growth rescue; Potency, µM (highest dose often 32.9 µM), for the others: at the top dose activity, positive = growth rescue, usual class: activators; hit rate 0.19% among 330,000; also: potency is read from the fitted curve at half-maximal effect; 0% is about no effect; nearly all actives have a fitted effect of over 55% in size
Shiga toxin inh – inhibitors of Shiga toxin in Vero cells. inhibition, % at 38.7 µM. Vero cells, Shiga toxin protein synthesis inhibition reporter. hit rate 9.2% among 290,000; in the data active = inhibition mostly above about 28%, no sharp cut-off; inactive = mostly below about 43%; also: 0% is about no effect
NS1 inh – blocks influenza NS1 protein function. AID 2326. Potency, µM (highest dose often 46.1 µM), for inactives: at the top dose activity, positive = more growth. hit rate 0.4% among 270,000; also: potency is read from the fitted curve at half-maximal effect; actives are rising curves; nearly all actives have a fitted effect of over 50% in size
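S. cerevisiae expressing influenza A NS1, grown in glucose, washed, then diluted 1:100 into pH 6.0 -URA galactose medium with 23 nl compound. Growth recovery read as OD600; NS1-free strain serves as control.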
CHX counter – counter-screen hit for Shiga toxin inhibitors, cycloheximide. max response, %. AID 2314. cell reporter, cycloheximide protein synthesis inhibition counterscreen. hit rate 12% among 300,000; in the data active = max response mostly above about 13%, no sharp cut-off; inactive = mostly below about 14%; also: read at 38.3 µM for the half of the compounds with a filed dose; 0% is about no effect
Numbers without * were called inactive; ? = inconclusive; / = not tested or not shown; + = active, no number. Shown are actives, neighbours in structure and some others; about 12% of the full set was active somewhere. Unless noted, calls follow the shape of the full dose curve.

SMILES	SARS PLP yeast	Shiga toxin inh	NS1 inh	CHX counter
Cc1oc(=O)c(NC(=O)c2cccc(Cl)c2)cc1C(=O)c1ccccc1	-29.2%	68.3*	-170.4%	30.6*
O=C(/C=C/c1cccc(Cl)c1)NCc1cccs1	-8.9%	41.4*	-24.7%	38.3*
c1ccc(SCc2nc(-c3ccncc3)n[nH]2)nc1	-0.4%	45.6*	/	16.4
Cc1ccc(OCCOCCn2ccnc2)c(Br)c1	6.3%	74.6	-13.4%	30.7*
COc1ccc(-c2cc(=O)oc3cc(OCC(=O)NCc4ccccn4)ccc23)cc1	-1.8%	-3.1	11.9%	-2.5
N#C/C(=N\Nc1ccc(S(=O)(=O)N2CCOCC2)cc1)C(N)=S	-0.2%	1.0	-0.6%	-1.1
Cc1cccc(NC(=O)CCCc2ccccc2)c1	-7.9%	72.7*	-37.6%	56.8*
C=CCNc1nc(Cl)nc(Nc2ccccc2)n1	-1.8%	40.2*	-8.8%	21.5*
COc1ccccc1N1CCN(C(c2cccs2)C(C)NC(=O)c2cccs2)CC1 (centres undefined)	?	5.9	-38.4%	2.6
c1ccc2c(c1)CCN(c1nc3cc4c(cc3s1)OCO4)C2	-15.3%	97.0*	-30.6%	39.9*
CC(=O)c1ccc(NS(=O)(=O)c2c(C)cc(C)cc2C)cc1	0.5%	73.1*	1.8%	37.7*
CN(CC(=O)NCCc1ccccc1)S(=O)(=O)c1cccs1	2.8%	21.6	3.2%	14.7
COc1ccccc1NC(=O)c1ccc(COc2ccccc2OC)o1	-9.1%	-7.5	-36.3%	1.0
C[C@@H](C(=O)N1CCN(C(=O)OC(C)(C)C)CC1)n1cc(CCCN=C(NC(=O)OC(C)(C)C)NC(=O)OC(C)(C)C)nn1	1.5%	-3.7	1.0%	-0.8
COC(=O)CCC(=O)NC1CC(C)(C)Cc2c1cnn2-c1ccccc1 (centres undefined)	-1.6%	-2.4	-2.4%	-0.4
Cc1ccc(NC(=O)C2Oc3ccccc3OC2C)cc1 (centres undefined)	0.1%	19.2	-17.9%	15.0*
Cc1cc2nnc(SCC(=O)NCC(c3ccccc3)N(C)C)n2c2ccccc12 (centres undefined)	2.4%	12.6	14.2%	-4.0
Cc1ccc2oc(C(=O)N3CCCCCC3)c(C)c2c1	-1.3%	110.1*	-37.9%	70.6*
O=C(CSc1nc2ccccc2c(=O)n1CC1CCCO1)NCCc1ccccc1 (centres undefined)	2.9%	-11.7	20.0%	-1.5
Cc1cc(NS(=O)(=O)N(C)C)ccc1C(C)C	-19.7%	-3.7	-26.9%	-2.2
Cn1c(C(=O)N2CCN(c3ccc([N+](=O)[O-])cc3)CC2)cc2c(=O)[nH]c3ccccc3c21	1.3%	11.0	/	0.4
CC(=O)N=c1sc2cc(C)ccc2n1C	-1.5%	147.4*	-11.0%	28.5*
O=C(CSc1ccccn1)N1CCN(c2ccccc2)CC1	-8.7%	35.1*	2.1%	34.8*
O=C(Nc1ccc(Br)cc1F)c1cccnc1	0.0%	86.1*	-17.2%	15.3
O=C(N/N=C/C=C/c1ccccc1[N+](=O)[O-])c1cccs1	6.0%	22.5	-1.7%	29.6*
SMILES	SARS PLP yeast	Shiga toxin inh	NS1 inh	CHX counter
O=C(O)CCSc1ccccn1	0.8%	-1.0	1.2%	-2.9
CC(C)OCCCNc1ncnc2c1cnn2-c1ccccc1	-0.9%	55.1*	-1.6%	10.8
O=C(Cn1cnc2c(cnn2-c2ccccc2)c1=O)N1CCOCC1	5.2%	-11.3	-21.8%	6.8
Cc1nc(-c2ccccn2)sc1C(=O)Nc1ccc(F)cc1	-10.8%	4.7	1.9%	18.6*
O=C(NNC(=O)c1cc(Cl)nc2ccccc12)c1ccccc1F	-3.9%	/	/	/
CCOC(=O)Cn1cnc2c(cnn2-c2ccc(OC)cc2)c1=O	?	59.7*	-4.2%	28.6*
CC1C/C(=C/c2cccn2C)C(=O)/C(=C/c2cccn2C)C1 (centres undefined)	-14.8%	48.5*	26.6%	29.1*
Cc1cc2occ(CC(=O)NNC(=O)c3ccccc3)c2cc1C	3.8%	18.5	12.5%	9.9*
CCC(CC)NC(=O)/C=C/c1ccccc1Cl	-4.0%	69.2*	5.0%	35.1*
CC(OC(=O)CN1C(=O)c2ccccc2C1=O)C(=O)NC1CCCC1 (centres undefined)	1.4%	-4.9	1.4%	-2.2
COc1cc(OC)cc(C(=O)NCC(=O)Nc2ccc(OC)c(Cl)c2)c1	1.6%	3.4	0.9%	0.2
Cc1ccc(NC(=O)N2CCCCC2)cc1NC(=O)N1CCCCC1	0.4%	-3.6	5.9%	2.5
COc1ccc(C(CC(=O)c2ccc(O)cc2)S(=O)(=O)c2ccc(C)cc2)cc1 (centres undefined)	-22.9%	65.6*	-40.6%	41.9*
O=C(c1cc(-n2cnnc2)ccc1Cl)N1CCN(c2nc(-c3ccccc3)cs2)CC1	-1.1%	2.7	-41.8%	-1.3
Cc1nc(-c2ccc(S(=O)(=O)NCc3cccnc3)s2)cs1	-2.2%	3.2	-2.9%	4.8
O=c1cc(C(F)(F)F)nc(-c2ccccc2OC(F)(F)F)[nH]1	-1.2%	-7.0	5.3%	-3.4
O=C(Nc1ccc(C2CC2(Cl)Cl)cc1)c1ccccc1Br (centres undefined)	-80.7%	56.6*	-57.3%	44.6*
Nc1nc(N)nc(CC(=O)O)n1	/	/	-1.4%	/
Cc1cnc(N)c2c(=O)oc3ccccc3c12	2.2%	21.8	-12.1%	0.8
COc1cc(OC)cc(C(=O)Oc2ccc(/C=N/Nc3nc4ccccc4s3)cc2OC)c1	2.0%	123.9*	28.5%	48.3*
Cc1nn(Cc2c(Cl)cccc2Cl)c(Cl)c1/C=N/NC(=O)c1cccnc1	-4.0%	41.3*	-14.3%	15.8*
Cc1nn(-c2ccc(F)cc2)c(Cl)c1/C=N/NC(=O)c1cccc(S(=O)(=O)N2CCCC2)c1	15.4%	-3.8	2.1%	-1.0
O=C(CSc1nnc(SCc2ccccc2)s1)N/N=C/C=C/c1ccccc1[N+](=O)[O-]	11.2%	-6.6	1.2%	5.1
Cn1c2c(c(=O)n(C)c1=O)C(c1ccc(Br)cc1)C(C#N)=C(N)N2 (centres undefined)	0.9%	1.4	11.7%	-3.0
O=C(/C=C/c1ccc(Cl)cc1Cl)Nc1ccc(CN2CCOCC2)cc1	7.1%	2.1	-2.6%	2.4
SMILES	SARS PLP yeast	Shiga toxin inh	NS1 inh	CHX counter
NS(=O)(=O)c1ccc(CNC(=O)c2ccc3ccccc3n2)cc1	-2.2%	6.8	-7.5%	0.6
O=C(NCCn1cc(SCc2ccc(F)cc2)c2ccccc21)c1c(F)cccc1F	-9.2%	25.2	1.3%	14.1*
COC(=O)c1sc(-c2ccccc2)cc1NC(=O)C1CC1	2.3%	18.4	/	7.5
CCn1c(CC(=O)Nc2ccc(C)cc2)nnc1SCC(=O)N1CCOCC1	1.5%	-5.9	-8.3%	-1.7
Cc1cccc(NC(=S)NC2CC3CCCC(C2)N3Cc2cccs2)c1 (centres undefined)	6.9%	-9.9	-10.6%	1.2
COc1ccc(OC)c(NC(=O)c2[nH]c(C)c(C(C)=O)c2C)c1	4.0%	28.9	-5.6%	11.1
N#Cc1ccc(CN2C(=O)NC3(CCCCCC3)C2=O)cc1	-2.6%	4.2	9.4%	-2.7
Cc1cccc(OCCSc2nncn2C)c1	0.9%	35.4	/	32.8*
O=C(NCC(c1ccco1)N1CCCCC1)c1cccnc1 (centres undefined)	-9.0%	/	/	/
N#C/C(=N\Nc1ccc(Cl)cc1)C(=N)N1CCCCC1	-2.5%	+	-33.9%	22.6
